Shown are actives, neighbours in structure and some others; about 2.4% of the full set was active somewhere.
POLH inh = blocks human DNA polymerase eta activity; recombinant Pol eta, fluorescent DNA replication assay; Potency, µM (highest dose often 114 µM), usual class: inhibitors; AID 588591; Q9Y253; 390,000 compounds, 1.2% hits
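Pol eta (10 nM) was preincubated with compounds for 15 min at room temperature, after which fluorescent replication substrate (50 nM final) was added to start the reaction. Fluorescence was read kinetically at 0 and 10 min.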
FEN1 inhibitor = inhibitors of human flap endonuclease 1. P39748. Recombinant FEN1 flap cleavage, fluorescence, 15 min. Potency, µM (series often up to 114 µM), most hits filed as inhibitors. 390,000 compounds, 0.35% hits. AID 588795; further: nearly all actives have a fitted effect of over 65% in size
Target sequence (P39748 whole entry, looked up): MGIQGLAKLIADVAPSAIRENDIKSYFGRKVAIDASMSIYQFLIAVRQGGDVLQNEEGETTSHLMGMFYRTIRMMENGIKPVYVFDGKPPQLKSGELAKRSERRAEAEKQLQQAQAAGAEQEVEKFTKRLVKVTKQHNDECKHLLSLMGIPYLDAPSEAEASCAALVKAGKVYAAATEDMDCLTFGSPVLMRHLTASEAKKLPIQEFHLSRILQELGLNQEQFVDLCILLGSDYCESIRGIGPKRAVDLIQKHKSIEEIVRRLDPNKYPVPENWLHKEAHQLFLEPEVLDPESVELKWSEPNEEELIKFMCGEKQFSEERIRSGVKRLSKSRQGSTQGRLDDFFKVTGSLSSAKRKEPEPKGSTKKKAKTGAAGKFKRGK
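Reaction started by adding substrate (50 nM final) to 10 nM enzyme after 15 min room-temperature compound preincubation. Reads at 0 and 15 min, with data normalized and fitted to a four-parameter Hill equation.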
Pol iota inh = DNA polymerase iota (human) inhibition. Pol iota fluorescent replication assay, 10 min. Potency, µM (series often up to 115 µM), most hits filed as inhibitors. 390,000 compounds, 1% hits. AID 588590
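Fluorescent replication assay read twice, at 0 min and 10 min after adding 50 nM (final) substrate. Enzyme (10 nM) and compounds were first incubated 15 min at room temperature; enzyme-free buffer wells were negative controls.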
Pol kappa inh = blocks human DNA polymerase kappa activity | purified Pol kappa, fluorescent DNA synthesis assay, 10 min | 400,000 compounds, 0.53% hits | Potency, µM (titrated, usually from 107 µM), actives largely listed as inhibitors
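Kinetic fluorescence readout at 0 and 10 min followed reaction start with substrate at 50 nM final. Beforehand, enzyme (10 nM Pol kappa) stood 15 min with compound at room temperature; buffer-only wells were negative controls.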
WRN helicase inh = inhibitors of human WRN helicase; Q14191; WRN helicase unwinding, fluorescent forked duplex, kinetic; Potency, µM (top dose mostly 114 µM), hits mostly inhibitors; 360,000 compounds, 0.46% hits; AID 651768; further: nearly all actives have a fitted effect of over 55% in size
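Enzyme (20 nM final) and test compound sit together 15 min at room temperature before substrate addition. Substrate is a single-forked duplex oligonucleotide (100 nM) labelled with fluorophore and quencher, with 2 mM ATP; helicase unwinding raises red fluorescence, read kinetically.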
Pol beta inh = DNA polymerase beta (human) inhibition. P06746. Pol beta primer extension/strand displacement, fluorescence kinetic. Potency, µM (highest dose often 114 µM), most hits filed as inhibitors. 340,000 compounds, 1.3% hits. AID 485314
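10 nM enzyme + cpd, 15 min RT; start with substrate 50 nM final; read 0 min and after 10 min RT. Corrected, normalized data; 4-parameter Hill curve fit.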
Large screens that a line does not name were inactive. The call rests on the fitted dose curve; in most records, active means well fitted curve in the direction sought with a large enough effect; inconclusive means small, poorly fitted or top-dose-only effect, or another doubt; inactive means no such curve, though single readings can be large; an effect the other way counts as inactive or inconclusive.

Cc1sc2ccccc2[n+]1CCCC[n+]1c(C)sc2ccccc21	none (no result: POLH inh, WRN helicase inh, Pol beta inh)
O=[N+]([O-])c1ccc(O/N=[N+](\[O-])N2CCN(c3ccccc3)CC2)c([N+](=O)[O-])c1	Pol iota inh inconclusive (no result: POLH inh, WRN helicase inh, Pol beta inh)
O=C(/C=C1\NC2(CCCC2)Cc2ccccc21)C(=O)N/N=C/c1ccc(O)c(O)c1	POLH inh 11µM, Pol iota inh inconclusive, WRN helicase inh inconclusive, Pol beta inh 2µM
COc1ccc(S(=O)(=O)Nc2cc3c(cc2NCc2ccccc2)n(C)c(=O)n3C)cc1OC	none (no result: WRN helicase inh)
O=S(=O)(Nc1nccs1)c1ccc(NS(=O)(=O)c2c(F)cc(F)c(Cl)c2F)cc1	POLH inh 50µM, Pol iota inh inconclusive (no result: Pol beta inh)
CCOC(=O)c1c(NC(=O)c2nc(SCC)ncc2Cl)sc2c1CCCC2	none (no result: WRN helicase inh)
O=C(C#Cc1ccccc1)c1ccccc1	WRN helicase inh 45µM (no result: FEN1 inhibitor, Pol iota inh, Pol kappa inh, Pol beta inh)
CC(=O)Nc1cccc(NC(=O)CSc2ccc(-c3sc(-c4ccccc4)nc3C)nn2)c1	Pol iota inh inconclusive, Pol kappa inh inconclusive, Pol beta inh 5.6µM (no result: WRN helicase inh)
FC(F)(F)c1ccc(C2=Nc3ccccc3NC(c3cccs3)=N2)cc1	none (no result: WRN helicase inh)
O=C1CC(=Nc2ccc([N+](=O)[O-])cc2)NN1c1c(Cl)cc(Cl)cc1Cl	POLH inh 79µM (no result: FEN1 inhibitor, Pol iota inh, Pol kappa inh, Pol beta inh)
Cc1ccc(-n2c(SCC(=O)N3CCc4ccccc43)nc3c([nH]c4ccccc43)c2=O)cc1	none (no result: WRN helicase inh)
Cc1cc(Oc2nc3ccccn3c(=O)c2/C=C(\C#N)c2nc3ccccc3s2)ccc1Cl	none (no result: WRN helicase inh)
CC(C)(C)OC(=O)N1CCC(c2c(C(=O)NCc3ccco3)cnn2-c2ccc(F)cc2F)CC1	none (no result: WRN helicase inh)
CCc1c(C)c(C#N)c2nc3ccccc3n2c1Nc1cccc(C(F)(F)F)c1	none (no result: POLH inh, WRN helicase inh)
O=C(O)c1ccccc1C=NNc1ccc([N+](=O)[O-])cn1	none (no result: Pol beta inh)
O=C1NN(c2ccccc2)C(=O)/C1=C\c1cccc(OC(=O)c2cccs2)c1	POLH inh 28µM, Pol iota inh inconclusive, WRN helicase inh inconclusive, Pol beta inh 28µM
N#C/C(=C\c1c(Oc2ccc(Br)cc2)nc2ccccn2c1=O)c1nc2ccccc2s1	FEN1 inhibitor inconclusive, Pol iota inh 13µM, Pol kappa inh 79µM (no result: WRN helicase inh)
CC(=O)N1CCc2c(sc3c2c(=O)n(-c2ccc(C)cc2)c(=O)n3Cc2c(F)cccc2Cl)C1	none (no result: WRN helicase inh)
O=C(C[n+]1cc(Br)cc2ccccc21)c1ccc(O)c(O)c1	Pol iota inh inconclusive, Pol kappa inh 2.8µM (no result: POLH inh, WRN helicase inh, Pol beta inh)
CCCN(Cc1cccs1)C(=O)Nc1cc(OC)ccc1OC	none (no result: WRN helicase inh)
CN(C)c1nc(Nc2ccc(F)cc2)nc(Oc2ccc(F)cc2)n1	none
CN(C)c1ccc(/C=C(\C#N)C(=O)NCc2ccco2)cc1	Pol beta inh 56.2µM (no result: POLH inh, FEN1 inhibitor, Pol iota inh, Pol kappa inh, WRN helicase inh)
CCOC(=O)c1c(S(=O)(=O)N2CCCC(C(=O)N(C)Cc3ccccc3)C2)c(C)n(C)c1C (configuration not stated)	none (no result: WRN helicase inh)
Cc1coc2c(C)c3oc(=O)c(CC(=O)N4CCCCC4)c(C)c3cc12	none (no result: WRN helicase inh)
Cc1ccc(CCNC(=O)c2cc3c(s2)-c2c(C)cccc2OC3)cc1	POLH inh inconclusive, Pol beta inh 3.5µM (no result: WRN helicase inh)
COc1cccc(/C=N/NC(=O)c2ccc(N3CCCC3=O)cc2)c1	Pol iota inh inconclusive, Pol kappa inh inconclusive, Pol beta inh 25µM
O=C1CC(c2ccccc2)=NN1c1nc(-c2ccccc2)cs1	FEN1 inhibitor inconclusive, Pol iota inh 20µM, Pol kappa inh 39.8µM, Pol beta inh 31.6µM
COc1cccc(NC(=O)Cn2nnc(C(=O)NCc3ccc4c(c3)OCO4)c2N)c1	Pol iota inh 50µM
Cc1ccccc1NCC(=O)N=Nc1c(O)[nH]c2ccc([N+](=O)[O-])cc12	none
O=C(CS(=O)(=O)c1cccc2nsnc12)Nc1ccccc1	none (no result: WRN helicase inh)
Cc1ccc(S(=O)(=O)Nc2cc(=O)[nH]c(SCC(=O)Nc3cccc(C(F)(F)F)c3)n2)cc1	none
COc1ccc(NC(C)=O)cc1S(=O)(=O)N1CCN(Cc2cccs2)CC1	POLH inh 25.1µM, Pol iota inh inconclusive (no result: Pol beta inh)
COc1ccc(C(C)(O)c2nc(-c3ccoc3)cs2)cc1 (configuration not stated)	none (no result: POLH inh, FEN1 inhibitor, Pol iota inh, Pol kappa inh, Pol beta inh)
Cc1ccc(C(=O)N[C@H](C(=O)OCc2cc(=O)n3c(n2)sc2ccccc23)C(C)C)cc1	POLH inh inconclusive, Pol iota inh inconclusive, Pol kappa inh inconclusive, Pol beta inh 14µM
COc1ccccc1NS(=O)(=O)c1cc(NC(=O)c2ccc(NC(C)=O)cc2)ccc1N1CCOCC1	none (no result: Pol beta inh)
CSC1=NC(=O)/C(=C\c2cccc3ccccc23)S1	WRN helicase inh inconclusive, Pol beta inh 50µM
Cc1cccc(N2CC(C(=O)Nc3nnc(SCc4ccccn4)s3)CC2=O)c1 (configuration not stated)	POLH inh 39.8µM, Pol iota inh inconclusive, Pol kappa inh inconclusive, Pol beta inh inconclusive
CCc1ccccc1N1CC(C(=O)Nc2cc(S(=O)(=O)N3CCCC3)ccc2Cl)CC1=O (configuration not stated)	POLH inh 16µM, Pol iota inh 50µM, Pol kappa inh inconclusive (no result: Pol beta inh)
COc1ccc(-c2nc(CSc3nnc(C)n4c3cc3occc34)c(C)o2)cc1OC	none (no result: WRN helicase inh)
O=C(COc1ccc2ccccc2c1)Nc1ccc(Cc2ccncc2)cc1	POLH inh inconclusive, Pol iota inh 25.1µM, Pol beta inh inconclusive
COc1ccc2c(CC(=O)NCc3ccc4c(c3)OCO4)coc2c1	POLH inh 50µM, Pol iota inh inconclusive, Pol kappa inh inconclusive, WRN helicase inh inconclusive, Pol beta inh 18µM
O=C(CSc1nc2ccccc2n1Cc1ccccc1Cl)N/N=C/c1ccccc1C(=O)O	Pol beta inh inconclusive
Cc1ccc(C)c(N2CCN(C(=O)C3CCN(c4nc5ccc(C)cc5[nH]4)CC3)CC2)c1	none (no result: WRN helicase inh)
Cc1nc2ccn(Cc3cccnc3)c(=O)c2cc1C(=O)Nc1ccc(OC(F)(F)F)cc1	none (no result: WRN helicase inh)
O=C1NC(=O)/C(=C\c2ccc(Sc3ccc(Cl)cc3)o2)N1	POLH inh inconclusive, Pol iota inh inconclusive, Pol beta inh 35.5µM
COc1ccc(C(=O)CSc2ccc(-c3ccco3)nn2)cc1	POLH inh inconclusive, Pol iota inh inconclusive, Pol beta inh 14.1µM
CCc1ccc(N2CSC3=C(C#N)C(c4cccs4)CC(=O)N3C2)cc1 (configuration not stated)	POLH inh inconclusive, Pol iota inh 11µM, Pol kappa inh 79µM, Pol beta inh inconclusive
Cc1coc2c(C)c3oc(=O)c(CCC(=O)NCCc4ccccc4)c(C)c3cc12	none (no result: WRN helicase inh)
CC(=O)Nc1cccc(NC(=O)CSc2ccc(-c3ccccn3)nn2)c1	Pol beta inh 25µM
O=C(CSc1nc2ccccc2nc1Cc1ccc(Cl)cc1)N1CCN(c2ccccc2F)CC1	none (no result: WRN helicase inh)
CC(=O)NS(=O)(=O)c1ccc(NC(=O)c2cc3c(=O)n4ccccc4nc3s2)cc1	POLH inh 40µM, Pol iota inh 35µM, Pol kappa inh inconclusive, Pol beta inh 79µM
CCC(=O)N1CCc2cc(Br)cc(S(=O)(=O)N3CCCC(C(=O)NCc4ccc(C)cc4)C3)c21 (configuration not stated)	Pol beta inh inconclusive (no result: WRN helicase inh)
CCCC(=O)Nc1ccc(S(=O)(=O)Nc2cc(C)nc(C)n2)cc1	none

Screening results (PubChem BioAssay)
